Cycloheximide cs: counter-screen hit for Shiga toxin inhibitors, cycloheximide | cell reporter, cycloheximide protein synthesis inhibition counterscreen | max response, % | 12% of 300,000 active; in the data active means max response mostly above about 13%, no sharp cut-off; inactive means mostly below about 14%; further: read at 38.3 µM for the half of the compounds with a filed dose; 0% is about no effect
LmPK inh: blocks Leishmania mexicana pyruvate kinase activity. purified LmPK, Kinase-Glo ATP luminescence, 1 h. Q27686. 0.37% of 290,000 active. Potency, µM (highest dose often 57.5 µM), inactives show top-dose activity change, negative = inhibition, most hits filed as inhibitors. AID 1721; further: potency means the concentration at half of the fitted maximal effect; on the % scale 0 is the no-effect control and ±100 the full control effect
Target sequence (Q27686 whole entry, looked up): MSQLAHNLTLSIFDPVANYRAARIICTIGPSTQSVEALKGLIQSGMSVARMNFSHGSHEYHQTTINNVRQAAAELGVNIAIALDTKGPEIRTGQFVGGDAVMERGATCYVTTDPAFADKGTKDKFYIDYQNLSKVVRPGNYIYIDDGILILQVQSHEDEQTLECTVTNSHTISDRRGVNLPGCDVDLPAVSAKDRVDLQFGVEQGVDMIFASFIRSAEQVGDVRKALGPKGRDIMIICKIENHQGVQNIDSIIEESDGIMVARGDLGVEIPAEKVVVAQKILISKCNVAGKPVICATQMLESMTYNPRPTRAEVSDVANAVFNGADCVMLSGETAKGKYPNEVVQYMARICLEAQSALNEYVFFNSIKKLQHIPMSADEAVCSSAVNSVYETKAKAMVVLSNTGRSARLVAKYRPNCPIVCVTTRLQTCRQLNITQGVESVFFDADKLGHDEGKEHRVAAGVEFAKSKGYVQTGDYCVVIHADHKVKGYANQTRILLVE
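Kinase-Glo luminescence read after 1 h RT reaction of 0.1 nM LmPK with 0.5 mM PEP and 0.1 mM ADP. Activity scaled between uninhibited and enzyme-free controls.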
Tb PYK inh: inhibitors of Trypanosoma brucei pyruvate kinase | Q57TT1 | TbPYK enzyme, Kinase-Glo Plus ATP luminescence, 45 min | Potency, µM (top dose mostly 76.8 µM), inactives show top-dose activity, negative = inhibition, most hits filed as inhibitors | 0.12% of 410,000 active; further: potency means the concentration at half of the fitted maximal effect; on the % scale 0 is the no-effect control and ±100 the full control effect; nearly all actives have a fitted effect of over 50% in size
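Readout: single end-point luminescence (Kinase-Glo Plus, 10 min). Reaction conditions were TbPYK/substrate plus 130 uM ADP, 45 min at RT, pH 7.2 TEA buffer. No-enzyme wells served as controls, and data were normalized before concentration-response fitting.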
FBPA Giardia inh: Giardia lamblia aldolase inhibition | A8B2U2 | purified Giardia FBPA | Potency, µM (top dose mostly 59.6 µM), for inactives: at the highest dose activity, negative = inhibition, most hits filed as inhibitors | 0.71% of 290,000 active; further: potency means the concentration at half of the fitted maximal effect; on the % scale 0 is the no-effect control and ±100 the full control effect; nearly all actives have a fitted effect of over 55% in size
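Giardia FBPA (40 nM reagent) was preincubated 10 min at RT with compound (up to 57.5 uM final), then substrate plus GAPDH/TPI/NAD/arsenate coupling system with diaphorase/resazurin was added; resorufin fluorescence (525/598 nm) was read after 20 min.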
RE007 growth inh: less growth of the S. pombe RE007 Vpr strain. S. pombe RE007 Vpr strain, BacTiter-Glo ATP luminescence, 24 h. 0.21% of 360,000 active. Potency, µM (series often up to 92.2 µM), for the others: at the top dose activity change, negative = less growth, most hits filed as inhibitors; active means well fitted falling curve with a large enough effect; inconclusive means small, poorly fitted or top-dose-only effect; inactive means no such curve, though single readings can be large or run the other way; further: potency means the concentration at half of the fitted maximal effect; on the % scale 0 is the no-effect control and ±100 the full control effect; nearly all actives have a fitted effect of over 50% in size
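Fission yeast RE007 carrying one integrated HIV-1 vpr copy, seeded at OD 0.01 in PMG+AL medium with 23 nL pinned compound. Grown 24 h at 30 degrees; viability read by BacTiter-Glo luminescence after 5 min.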
Shiga toxin inh: inhibitors of Shiga toxin in Vero cells; Vero cells, Shiga toxin protein synthesis inhibition reporter; inhibition, % at 38.7 µM; 9.2% of 290,000 active; in the data active means inhibition mostly above about 28%, no sharp cut-off; inactive means mostly below about 43%; further: 0% is about no effect
* hit, by the source's call; ? = inconclusive; . = no result given; [ ] = remark or other dose. The sample as a whole holds a higher share of hits than the screen did. Unless noted, the call rests on the fitted dose curve; in most records, active means well fitted curve in the direction sought with a large enough effect; inconclusive means small, poorly fitted or top-dose-only effect, or another doubt; inactive means no such curve, though single readings can be large; an effect the other way counts as inactive or inconclusive.

SMILES | Cycloheximide cs | LmPK inh | Tb PYK inh | FBPA Giardia inh | RE007 growth inh | Shiga toxin inh
Cc1cc(C)n(-c2ccc(C(=O)Nc3ccccn3)cc2)n1 | 38* | -27% | 1% | -1% | -4% | 65*
Cc1ccc(C(C)C)c(OCC(=O)Nc2ccc(O)c(-c3nc4cc(Cl)ccc4o3)c2)c1 | . | . | -4% | . | . | .
O=C1C2CC=CCC2C(=O)N1Cc1nnc(-c2ccccc2Br)o1 (centres undefined) | 26* | -7% | -6% | 4% | -10% | 68*
COc1ccc(CCNC(=O)c2cnc3ccc(C)cn3c2=O)cc1OC | . | . | 4% | . | . | .
S=C(Nc1cccc(Br)c1)c1ccccc1 | 45* | 2% | -2% | -10% | ? | 109*
Brc1ccc(CNc2ccc3ncccc3c2)cc1 | 30* | -5% | -12% | -13% | -24% | 42*
CCCn1c(C)nc2c(NCCCCN(C)C)nc(C)nc21 | . | . | . | 4% | . | .
CCC(CC)C(=O)Nc1cccc(/C(C)=N/NC(=O)c2ccccc2Cl)c1 | 16* | 10% | 0% | -3% | -5% | 30
Cc1cccc(NC(=O)c2cc(-c3cc(C)c(C)cc3O)n[nH]2)c1 | 28* | -1% | -5% | 10% | -1% | 43*
CNCCc1c[nH]c2ccc(O)cc12 | . | . | -12% | 2µM* | 2% | .
Cc1occc1-c1nnc(SCC(=O)c2ccc(F)cc2)o1 | 37* | -1% | 4% | 9% | -2% | 147*
COc1ccc2c(=O)c(-c3ccccc3)c(C)oc2c1 | 25 | -1% | -11% | 0% | -3% | 34*
COc1ccc(N=C2NC(=O)/C(=C\c3ccco3)S2)cc1 | 23* | -1% | 0% | -4% | -21% | 66*
Cc1ccc(-c2csc(NC(=O)CN3CCOCC3)n2)cc1C | 21* | -2% | 1% | -23% | -29% | 24
COc1ccc(NC(=O)C(C)n2nnc3sc(-c4ccccc4)cc3c2=O)cc1Cl (centres undefined) | . | . | -7% | . | . | .
CCOc1nc(NC(=O)NS(=O)(=O)Oc2cccc(F)c2)nc(-c2ccccc2)n1 | . | . | -7% | . | . | .
O=C(Cn1c(=O)n(Cc2ccc3c(c2)OCO3)c(=O)c2oc3ccccc3c21)Nc1ccccc1F | . | . | -5% | . | . | .
COc1cc(-c2nc3ccccn3c2NCC2CCCO2)ccc1O (centres undefined) | -3 | -5% | 2% | -29% | -18% | 14
S=c1[nH]nc(-c2ccncc2)n1/N=C/C(Cl)=C\c1ccccc1 | 24* | 0% | ? | 14% | 11% | 61*
COc1ccc(CNC(=O)/C=C/c2ccc(S(=O)(=O)NCc3ccco3)cc2)cc1OC | 1 | 1% | 1% | 4% | 1% | -3
O=[N+]([O-])c1ccc(Sc2ccccn2)nc1 | 3 | -2% | -22% | -5% | -4% | 31
COc1ccc(-c2nc(NC(=O)CSc3nnc(C)s3)ns2)cc1 | 34* | 1% | -4% | 4% | 24% | 33*
CCOc1ccc2nc(Cl)sc2c1 | 7 | 0% | -1% | -3% | -2% | 13
Cc1ccc(NC(=O)/C=C/C(=O)O)c([N+](=O)[O-])c1 | -2 | -5% | -9% | 17% | -15% | 12
COc1ccc(OCC(=O)NCC2(N3CCN(C)CC3)CCCCC2)cc1 | . | . | -2% | . | . | .
COc1ccc(NC(=O)Nc2cccc(F)c2)c(OC)c1 | 17* | -3% | 3% | -14% | -1% | 46
CCN(Cc1cnn(C)c1)C(=O)c1cc(COc2ccc(F)cc2F)on1 | 15* | 5% | -3% | 4% | 1% | 41
CC(=O)c1ccc(Nc2nc3ccc(C)cc3n3cnnc23)cc1 | 17* | 5% | 10% | 3% | -20% | 28

Screening data as filed in PubChem BioAssay.
